In PubChem BioAssay AID687001 (Broad Institute, 2013):
Results with a measured potency or affinity are listed apart.

target: Protein S100-A4 (Homo sapiens) (UniProt P26447); experiment: S100A4-myosin IIA binding inhibitor potency, dose response, biochemical, fluorescence polarization, cherry-picked hits (AID 687001); details: FP, S100A4/TAMRA-myosin IIA peptide binding; series mostly up to 11 µM; activity change, negative = inhibition: at the top concentration;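 further: 0% = DMSO neutral control wells and -100% = TFP positive control wells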
Sequence (P26447 whole entry, looked up): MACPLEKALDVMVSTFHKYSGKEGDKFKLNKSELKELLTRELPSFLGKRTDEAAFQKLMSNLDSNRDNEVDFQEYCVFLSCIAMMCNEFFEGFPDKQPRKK

Activity change, negative = inhibition, inactive:
COCCNC(=O)C[C@@H]1CC[C@H]2[C@@H](COC[C@H](O)CN2Cc2cccc(-c3ccncc3)c2)O1 0.88%, C[C@H]1CCCCO[C@H](CN(C)C(=O)c2ccccc2)[C@@H](C)CN([C@@H](C)CO)C(=O)c2cc(NC(=O)NC3CCCCC3)ccc2O1 4.76%, O=C(Nc1ccc2ccccc2c1)c1ccccc1Cl 0.242%, COc1cccc(CC(NC(C)=O)C(=O)NC2CCN(S(=O)(=O)c3ccc(NC(C)=O)cc3)CC2)c1OC (stereo not drawn) -4.43%, CCCNC(=O)Nc1ccc2c(c1)OC[C@H](C)N(C(=O)C1CC1)C[C@H](C)[C@@H](OC)CN(C)C2=O -1.54%, COC(=O)C[C@@H]1CC[C@H](NC(=O)c2cnccn2)[C@@H](CO)O1 -3.76%, Cn1c(/C(C#N)=C(\O)c2cc(Cl)sc2Cl)nc2ccccc21 -2.38%, Cc1c(C(=O)NCc2cccc([N+](=O)[O-])c2)sc(=O)n1Cc1cccc(F)c1 -1.1%, COc1ccc2[nH]c3c(c2c1)CCN1C(=O)N([C@@H](C)C(=O)NCc2ccccc2)C(=O)[C@]31C 8.69%, CC(=O)N1c2ccc(S(=O)(=O)N3CCC(C(=O)Nc4ncccc4C)CC3)cc2CC1C (stereo not drawn) 0.699%, CN(C(=O)CCc1cn(C)c2ccccc12)c1ccc(Oc2cccnc2)cc1 2.71%, CCCN1C[C@H](C)[C@H](OC)CN(C)C(=O)c2cc(NC(=O)NC3CCCCC3)ccc2OC[C@@H]1C 0.083%, COc1cccc(-c2ccc3n(c2=O)C[C@H]2[C@H](CO)[C@@H](C(=O)N4CCOCC4)N[C@@H]32)c1 4.2%, CN(C)CC(=O)N[C@H]1CC[C@@H](CC(=O)NCc2ccc(Cl)cc2)O[C@@H]1CO -2.55%, O=C(NCCC1CCCCN1S(=O)(=O)c1cccs1)C(=O)Nc1ccc(F)cc1 (stereo not drawn) 3.97%, NS(=O)(=O)c1ccc(NC(=O)COC(=O)CCCN2C(=O)c3cccc4cccc(c34)C2=O)cc1 26.3%, COc1cccc(NC(=O)CN(C)C(=O)c2ccc(N3CCCCC3)c([N+](=O)[O-])c2)c1 2.43%, CC(C)C#Cc1cnc2c(c1)C(=O)N([C@H](C)CO)C[C@H](C)[C@H](CN(C)C(=O)Nc1ccc(F)cc1)O2 -1.53%, C[C@@H]1CCCCO[C@@H](CN(C)C(=O)CCC(F)(F)F)[C@@H](C)CN([C@@H](C)CO)C(=O)c2cc(NC(=O)c3ccccc3)ccc2O1 1.8%, COc1ccc2c3c(n(C)c2c1)[C@H](CO)N(C(=O)c1ccccc1)CC31CCN(C(=O)c2ccccc2)CC1 7.85%, C[C@H](CO)N1C[C@H](C)[C@@H](CN(C)Cc2ccc(Cl)c(Cl)c2)Oc2c(NS(=O)(=O)c3cccs3)cccc2C1=O 2.58%, O=C(Cn1cc(COc2ccc3ccc(=O)oc3c2)nn1)c1ccc(O)cc1 -1.67%, O=C(Nc1ccccc1F)N1CC(=O)N2[C@H](CO)[C@@H](c3ccc(-c4ccccc4)cc3)[C@H]2C1 3.36%, CC[C@]12c3[nH]c4ccc(Cl)cc4c3CCN1C(=O)[C@@H](CC(=O)NCCCn1ccnc1)C[C@@H]2C(=O)N1CCN(C(=O)c2ccco2)CC1 1.58%, COCCN(C(=O)CSc1nc2ccc(OC)cc2[nH]1)c1c(N)n(Cc2ccccc2)c(=O)[nH]c1=O -0.187%, Cc1cc(C)c(C(=O)COC(=O)CNC(=O)c2ccccc2C)c(C)c1 -0.1%, COc1ccc(OCC(=O)N2CCN(S(=O)(=O)c3ccc(Cl)s3)CC2)cc1 -2.66%, C[C@@H]1CN([C@@H](C)CO)C(=O)c2cccc(NC(=O)Nc3cccc4ccccc34)c2O[C@H]1CN(C)C(=O)Nc1ccccc1 -1.27%, Cc1ccc(CNS(=O)(=O)c2ccc(C)s2)cc1 0.881%, COc1ccc(Cl)cc1S(=O)(=O)n1ccnc1 -1.32%, Cc1ccc(S(=O)(=O)N[C@H]2C=C[C@H](CC(=O)O)O[C@@H]2CO)cc1 2.12%, CCCC(=O)Nc1ccc2c(c1)C(=O)N(C)C[C@H](OC)[C@H](C)CN(Cc1ccccc1)[C@H](C)CO2 4.6%, C[C@@H]1CN([C@@H](C)CO)C(=O)c2cc(NC(=O)NC3CCCCC3)ccc2O[C@@H](C)CCCCO[C@@H]1CN(C)S(=O)(=O)c1cn(C)cn1 -0.131%, C[C@@H]1CN([C@H](C)CO)S(=O)(=O)c2ccc(-c3cccnc3)cc2O[C@@H]1CN(C)C(=O)CC1CC1 2.97%, CCC1(CC)NC(=O)N(CC(=O)Nc2ccc(C)cc2C)C1=O -2.97%, O=C1N[C@@H](Cc2ccccc2)COC(=O)[C@@H](Cc2ccc(F)cc2)CC/C=C/C[C@H]1CC(=O)N(CCO)Cc1ccccc1 -2.62%, S=C(NCCCc1cnc[nH]1)NCCCN(Cc1ccc(Cl)cc1)c1ccc(Br)cn1 -3.41%, Cc1cc2ccccc2n1CCNC(=O)Cc1cccc2ccccc12 -5.56%
